# Reference: PubChem BioAssay
# Active and inactive are the calls of the source. Unless noted, the rule behind the calls is not given here.
# Key:
# [1] = system: XIP peptide (Xip251-270) binding; test: XIP fragment 251-270 binding compounds – biochemical, small-molecule microarray, fluorescence 635/667 nm, 0.1 µg/mL protein, primary screen (AID 1182); details: fluorescent protein binding, 635 nm, higher = more signal, called active from +8 up or from −8 down
# [2] = system: XIP peptide (Xip251-270); test: compounds binding XIP fragment 251-270 – biochemical, small-molecule microarray, fluorescence 635/667 nm, 0.5 µg/mL protein, primary screen (AID 1183); details: fluorescence 635 nm, higher = more signal
# [3] = blood-stage malaria parasite viability loss – strain 3D7, DAPI fluorescence, 100 nL, primary screen (AID 1184);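 note: parasites grown inside human red blood cells in medium with human serum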; details: P. falciparum 3D7 growth, 3 d, higher = more signal
# [4] = biological target: Homeobox protein Hox-A13 (Mus musculus) (UniProt Q62424); test: disruptors of Hoxa13 oligonucleotide interaction – biochemical, fluorescence polarization, labeled oligonucleotide, primary screen (AID 1185); details: Hoxa13:DNA binding, 15 min, higher = more signal, called active from +8 up or from −8 down
# [5] = blockers of DNA damage checkpoint Chk1 activation – imaging, HeLa, hydroxyurea, phospho-Chk1 antibody, percent positive cells, primary screen (AID 1186); details: hydroxyurea-induced phospho-Chk1 immunofluorescence imaging, higher = more signal
# [6] = blockers of DNA damage checkpoint Chk1 activation – imaging, HeLa, hydroxyurea, phospho-Chk1 nuclear intensity, primary screen (AID 1187); details: hydroxyurea-induced phospho-Chk1 immunofluorescence imaging, higher = more signal
# Sequence of Homeobox protein Hox-A13 (Mus musculus) (Q62424 whole entry, looked up): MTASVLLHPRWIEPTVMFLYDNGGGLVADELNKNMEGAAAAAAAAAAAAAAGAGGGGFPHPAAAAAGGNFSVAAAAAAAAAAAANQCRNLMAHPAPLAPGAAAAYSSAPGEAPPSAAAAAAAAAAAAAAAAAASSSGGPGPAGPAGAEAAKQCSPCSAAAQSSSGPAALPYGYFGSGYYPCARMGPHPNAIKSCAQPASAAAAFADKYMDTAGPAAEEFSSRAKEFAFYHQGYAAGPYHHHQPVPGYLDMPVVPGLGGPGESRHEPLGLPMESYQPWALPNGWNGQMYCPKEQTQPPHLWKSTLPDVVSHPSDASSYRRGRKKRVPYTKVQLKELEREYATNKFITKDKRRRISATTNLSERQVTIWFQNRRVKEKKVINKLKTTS
SMILES,composite z-score [1],composite z-score [2],z-score [3],z-score [4],z-score [5],z-score [6]
CC(C)N1C(=O)c2ccccc2[C@](C)(C(=O)NCC(F)(F)F)[C@@H]1c1ccc(CO)cc1,0.112 (inactive),0.464,-0.805,-1.98 (inactive),0.256 (inactive),0.462 (inactive)
O=C(NCCN1CCOCC1)[C@@H]1c2ccccc2C(=O)N(Cc2ccccc2C(F)(F)F)[C@H]1c1ccc(CO)cc1,0.3 (inactive),0.777,-1.16,-3.55 (inactive),0.126 (inactive),0.371 (inactive)
CCCC[C@H]1OB(O)C[C@H]2C1=C(COc1ccccc1)C[C@H]1C(=O)C=CC(=O)[C@H]12,0.0738 (inactive),-0.114,-0.948,-5.45 (inactive),-0.177 (inactive),-0.274 (inactive)
C=CCOC(=O)[C@@H]1[C@H]2C(=O)O[C@H](c3ccccc3)[C@H](c3ccccc3)N2[C@H](c2ccc(OCCOC(=O)[C@H]3C[C@H]4C(=O)N5CCC[C@H]5C(=O)N4[C@H]3c3cccc(OCCO)c3)cc2)[C@@]12C(=O)Nc1ccc(I)cc12,0.781 (inactive),0.875,-0.441,0.634 (inactive),-0.479 (inactive),-0.434 (inactive)
COC(=O)[C@]1(CCC(=O)OC(C)(C)C)N=C(c2ccc(OCCCO)cc2)O[C@@H]1c1ccccc1N=[N+]=[N-],-0.194 (inactive),0.633,-1.98,-2.21 (inactive),0.0989 (inactive),0.562 (inactive)
C#CCN1[C@@H](Cc2ccccc2)C(=O)O[C@H](Cc2ccccc2)[C@@H]1/C=C/C1CC1,-0.157 (inactive),0.5,-1.18,-0.571 (inactive),-0.352 (inactive),-0.267 (inactive)
CCCCC(O)C1C=CC2C(=O)N(c3ccccc3)C(=O)C2N1Nc1ccccc1 (configuration not stated),0.145 (inactive),0.137,-0.0871,-4.11 (inactive),0.385 (inactive),0.283 (inactive)
C=C(COC)C(=O)CC[C@@H](OC(C)=O)c1ccccc1OCCO,0.0063 (inactive),0.522,-2.06,-5.01 (inactive),0.374 (inactive),0.77 (inactive)
C=CCOC(=O)[C@@H]1[C@H]2C(=O)O[C@H](c3ccccc3)[C@H](c3ccccc3)N2[C@H](c2ccc(OCCOC(=O)[C@H]3C[C@H]4C(=O)NCC(=O)N4[C@H]3c3cccc(OCCO)c3)cc2)[C@@]12C(=O)Nc1ccc(I)cc12,0.604 (inactive),0.794,-1.9,0.337 (inactive),-0.856 (inactive),-1.2 (inactive)
COC(=O)C(CC#Cc1ccc2c(c1)[C@]1(C(=O)N2)[C@H](C(=O)N2CCc3cc(OC)c(OC)cc3C2)[C@H]2C(=O)O[C@H](c3ccccc3)[C@H](c3ccccc3)N2[C@@H]1c1ccccc1OCCO)C(=O)OC,0.254 (inactive),0.796,-2.23,2.81 (inactive),-0.0915 (inactive),0.0536 (inactive)
COC(=O)[C@@]1(Cc2ccc(OC)cc2)[C@H]2c3cc(C(=O)N4CCCC4)n(Cc4ccc(C(F)(F)F)nc4)c3C[C@H]2CN1C(=O)c1ccccc1,0.143 (inactive),-0.39,-1.5,-5.12 (inactive),0.664 (inactive),0.712 (inactive)
CCCCCCc1nc(-c2ccc(-c3ccc(Cl)c(Cl)c3)o2)cc2c1[Si](C(C)C)(C(C)C)OC2,0.108 (inactive),-0.0619,-2.22,-3.51 (inactive),-0.6 (inactive),-0.222 (inactive)
[N-]=[N+]=Nc1ccccc1C[C@@]1(C(=O)NCc2ccccc2)N=C(c2ccc(OCCCO)cc2)O[C@@H]1c1ccccc1N=[N+]=[N-],1.46 (inactive),0.729,-2.76,-0.454 (inactive),-0.747 (inactive),-1.1 (inactive)
CC(C)NC(=O)[C@@H]1c2ccccc2C(=O)N(Cc2ccc(OC(F)(F)F)cc2)[C@H]1c1ccc(CO)cc1,-0.514 (inactive),0.72,-1.58,-3.72 (inactive),0.244 (inactive),0.137 (inactive)
CC(C)C(O)C1C=CC2C(=O)NC(=O)C2N1Nc1ccccn1 (configuration not stated),0.163 (inactive),0.943,0.17,-3.11 (inactive),-0.446 (inactive),-0.67 (inactive)
CN1C(=O)C2C(C3CC3)C=C3CN(Cc4cccc(Cl)c4)[C@@H]([C@@H](O)Cc4ccccc4)C3C2C1=O (some centres not stated),0.163 (inactive),0.74,-0.185,-4.6 (inactive),-1.34 (inactive),-2.37 (inactive)
COc1ccc([Si](C)(C)[C@H]2[C@H](CCO)O[C@@]3(C(=O)N(Cc4cccc(N(C=O)c5ccccc5)c4)c4ccccc43)[C@@H]2C)cc1,0.293 (inactive),0.665,-2.57,-0.557 (inactive),-1.73 (inactive),-0.831 (inactive)
